From ChEMBL document CHEMBL4513216, “Probing the Open Global Health Chemical Diversity Library for Multistage-Active Starting Points for Next-Generation Antimalarials” (ACS Infect Dis, 2020) come the findings set out here.

The whole screen tested about 69,000 compounds, of which about 8,600 (12%) showed an effect of 50% or more. Only a selection was taken, and strong results are over-represented in it overall.

The assay has as its system Plasmodium berghei. Put plainly: Screen against P. berghei liver stage (PbLuc), transformed with Luciferase, at 10uM. Type of assay: functional, HepG2. As to conditions: tested at 10 uM.
On to `Cc1nc(C2CCCN2C(=O)Cc2cccc(F)c2)nc(O)c1C` (stereo not given), for which the INHIBITION was found to be 11.1%.

`O=C(CSc1ccc(F)cc1F)NS(=O)(=O)c1ccc2c(c1)OCCO2`: the INHIBITION is recorded as -16.45%.

As for `COCC(=O)N1CCC2(CC1)CC(OC)c1ccc(F)cc12` (stereo not given), the INHIBITION is reported as 42.1%.

In the case of `O=C(CCC(=O)N1CCNC(=O)C1c1cccc(F)c1)NC1CCCC1` (stereo not given), the INHIBITION came out at 55.5%.

With `CCn1cnnc1C1CCN(C(=O)c2ccoc2C)CC1`, the INHIBITION worked out at -5.07%.

On to `CC(C)c1cc(CN2CCC(N)CC2)no1`, for which the INHIBITION turned out to be 76.8%.

`CS(=O)(=O)N[C@@H]1CCO[C@]2(CCN(CC3CCOCC3)C2)C1`: the INHIBITION is listed as -33.9%.

Consider `CN(CCc1ccccn1)C(=O)c1cn2c(n1)CNCC2`, for which the INHIBITION is given as 66.5%.

Consider `COCCN1CCN(Cc2nc3c(s2)CCCC3)[C@H]2CS(=O)(=O)C[C@H]21`, for which the INHIBITION came to -27.6%.

`CCOC(=O)N1CCN(c2nc(NCCCO)c3ccccc3n2)CC1`: the INHIBITION was found to be 51.3%.

With `O=C(c1ccsc1)N1CCc2onc(COc3ccccn3)c2C1`, the INHIBITION was 45.8%.

Consider `CN(C(=O)c1ccc(-n2ncc(C#N)c2N)cc1)C1CCCC1`, for which the INHIBITION is given as -8.11%.

As to `O=C(NCCN1CCOCC1)c1scnc1Cl`, the INHIBITION was 23.7%.

In the case of `CC(C)[C@@H]1CN(S(=O)(=O)Cc2ccccc2)C[C@H]1NS(=O)(=O)N(C)C`, the INHIBITION was 32.7%.

On to `CC(=O)N(CCc1ccccc1)CC(=O)Nc1ccccc1C#N`, for which the INHIBITION is 45.8%.

For `Cc1cccnc1NC(=O)C1(n2cnnn2)CCCCC1`, the INHIBITION turned out to be 49.5%.

Consider `O=C(Cn1cnnn1)NCC1(O)CCCc2ccccc21` (stereo not given), for which the INHIBITION was determined as 64.7%.

With `CCc1nc(CN(C)CC(N)=O)cs1`, the INHIBITION amounted to 31.8%.

Take `Cc1ccc(CN2C[C@H](OCCN(C)C)[C@H]3COC[C@H]32)o1`: the INHIBITION amounted to 14.6%.

`CNC(=O)[C@H]1C[C@@H]2CN(c3cc(OC)ncn3)C[C@@H]2N1C(C)C`: the INHIBITION turned out to be 55.6%.

With `O[C@H]1CN(c2nc(-c3ccccc3)no2)C[C@@H]1N1CCOCC1`, the INHIBITION is on record as -22.7%.

Regarding `O=S(=O)(c1ccccc1)N1CCC2(CCCN2Cc2cccc(F)c2)C1` (stereo not given), the INHIBITION came to 78.8%.

For the compound `CN(C)C(=O)COC[C@@H]1CC[C@H]2[C@H](CCN2c2ncccn2)O1`, the INHIBITION turned out to be 0.542%.

`Cc1cc(C)n(CC2CN(CCOc3ccccc3F)CCO2)n1` (stereo not given): the INHIBITION is 9.14%.

Take `CN1[C@H](Cn2cncn2)C[C@@H]2CN(C3CCOCC3)CC[C@@H]21`: the INHIBITION was found to be 34.6%.

Turning to `O=C(c1cccnc1)N1CCC2(CC1)COC(COc1ccccn1)C2` (stereo not given), the INHIBITION came out at -2.25%.

In the case of `CC(C(=O)NCC(C)(C)c1ccc(Br)cc1)n1cncn1` (stereo not given), the INHIBITION was 23.1%.

`Cc1ccc(-c2noc(CN3CCCC(Cn4cncn4)C3)n2)cc1` (stereo not given): the INHIBITION is on record as 48.2%.

Consider `CCOCC1CN(C(=O)COc2ccccc2C)Cc2ncn(C)c21` (stereo not given), for which the INHIBITION is given as 24.6%.

Take `CCn1nc(C)c(S(=O)(=O)N(C)c2ccc(Cl)cn2)c1C`: the INHIBITION is recorded as 0.643%.

As for `COCCN1C(=O)CO[C@H]2CN(Cc3ccccc3OC)C[C@H]21`, the INHIBITION stood at -17.2%.

`OC1CCCN(Cc2c(-c3ccco3)[nH]c3ncccc23)C1` (stereo not given): the INHIBITION is 35.3%.

On to `CN1CCOC2(CCCN(C(=O)C3CCCCC3)C2)C1` (stereo not given), for which the INHIBITION turned out to be 9.97%.

Turning to `O=C(COCC(F)(F)C(F)F)N1CCC2(CCCN(CCO)C2=O)C1` (stereo not given), the INHIBITION stood at -8.97%.

Regarding `NC(=O)COc1cccc(Cn2cc(Br)cn2)c1`, the INHIBITION is given as 27%.

Turning to `C[C@@H](N)C(=O)N1CC2(CCNCC2)c2cc(Cl)ccc21`, the INHIBITION is given as 33.4%.

`CSCCC(C)(O)CNC(=O)c1ccsc1` (stereo not given): the INHIBITION is on record as 8.61%.

As for `CN(C)c1ncccc1CNS(=O)(=O)c1ccccc1Cl`, the INHIBITION is -4.16%.

As to `COc1cccc(C(=O)N2CCC(Nc3ccc(C)nn3)CC2)c1`, the INHIBITION stood at 21.5%.

As to `Cc1ccc(OC2(C(=O)NC(C)c3csc(C)n3)CCNCC2)cc1` (stereo not given), the INHIBITION amounted to 41.2%.

As for `CSc1ccccc1C(=O)N(C)Cc1nncn1C(C)C`, the INHIBITION is recorded as 37.4%.

For the compound `Cn1cccc1C(=O)N1CC[C@@H]2[C@@H]1CC(=O)N2CC1CCOCC1`, the INHIBITION worked out at 51.2%.

Take `C[C@@H]1CN(CC(C)(C)N2CCCCC2)CC[C@@]1(O)C1CC1`: the INHIBITION came to 71.3%.

Take `Cc1cnc(NC(C)Cc2cnccn2)nc1N(C)C` (stereo not given): the INHIBITION amounted to 0.705%.

With `CCc1nc(C)c(C(=O)NCCN2CCC(C)CC2)s1`, the INHIBITION is given as 15.6%.

Consider `CN(C)C1(CNc2nccc(C3CCCC3)n2)CCOCC1`, for which the INHIBITION was determined as -15.3%.

Turning to `Cc1ccc(CN2CCc3[nH]nc(C(=O)N4CCNC(=O)C4)c3C2)s1`, the INHIBITION worked out at 18.7%.

As to `FC(F)(F)c1cc(N2CCc3ncnc(NC4CC4)c3CC2)ncn1`, the INHIBITION was -31.6%.

For the compound `Cc1cccc(CN2CCc3ncnc(Oc4cccnc4)c3CC2)n1`, the INHIBITION came to 18.5%.

Regarding `CN1CCC(Cc2nc(-c3cnccn3)n(Cc3ccccc3)n2)CC1`, the INHIBITION is -14.3%.

With `CCC(C)[C@H](N)c1nnc(SCC(=O)Nc2ccc(Br)cc2)o1` (stereo not given in full), the INHIBITION is reported as 41.1%.

As to `CCN(Cc1ccccc1)C(=O)CCN1C[C@@H](C(=O)O)[C@H](C2CC2)C1`, the INHIBITION was determined as 5.78%.

For `O=C(c1ccncc1)N1CCC2(CC1)CCN(Cc1ccccn1)C2=O`, the INHIBITION is recorded as 14.6%.

On to `CCN1CCCC1CNCc1cc2cc3c(cc2[nH]c1=O)OCCO3` (stereo not given), for which the INHIBITION was 58.2%.

As to `O=C([C@H]1C[C@H]2CN(c3ncc(F)cn3)C[C@@H]1O2)N1CCOCC1`, the INHIBITION was 17.7%.
